Experiment [1] can be described thus: compounds binding Alexa647 anti-His antibody – biochemical, small-molecule microarray, 635 nm fluorescence, artefact control for SMM control protein annotation, primary screen (AID 1128).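 Also: score merges feature fluorescence with signal-to-noise for each printed compound spot.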 Conditions: higher = more signal.
The subject of experiment [2] is Human papillomavirus type 1a E7 protein (residues 1-88). Kind of experiment: HPV1a E7 small-molecule binders, primary screen, biochemical, small-molecule microarray, residues 1-88, 635 nm (AID 1129). To be noted: small-molecule microarray binding, fluorescence 635 nm; higher = more signal.
In experiment [3] the target is Focal adhesion kinase 1 (Homo sapiens) (UniProt Q05397). Description: PTK2 protein binding on printed compound slides – biochemical, small-molecule microarray, 635/667 nm fluorescence, BSA, DTT, primary screen (AID 1130).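 Also: composite of spot emission at 667 nm and signal to noise over triplicate slides.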 To be noted: 635 nm fluorescence, higher = more signal.
Experiment [4] concerns Fibrinogen (Alexa647-labelled). Description: Alexa647-fibrinogen binding to printed small molecules – biochemical, small-molecule microarray, 635/667 nm fluorescence, artefact control for SMM control-protein annotation, profiling panel (AID 1131).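 Also: z-score merges 667 nm fluorescence with per-spot signal-to-noise over triplicate slides.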 To be noted: fibrinogen-A647 binding fluorescence, higher = more signal.
For experiment [5], the target named is Follistatin (Homo sapiens) (UniProt P19883). Kind of experiment: FST protein binding to printed compounds – biochemical, small-molecule microarray, 635/667 nm fluorescence, primary screen (AID 1132). To be noted: 635 nm fluorescence, higher = more signal.
The target in experiment [6] is Fibroblast growth factor 2 (Homo sapiens) (UniProt P09038). Kind of experiment: basic fibroblast growth factor binding to printed compounds – biochemical, small-molecule microarray, 635/667 nm fluorescence, primary screen (AID 1133). To be noted: FGF2, fluorescence 635/667, higher = more signal.
The nature of experiment [7]: JC-1 mitochondrial potential readout, lung cancer cells – cell-based, A549, JC-1 fluorescence, basal, 24 h, 100 nL, profiling panel (AID 1138).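 Also: A549 lung adenocarcinoma cells under basal conditions with no added stimulus; test concentration not given here.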 To be noted: higher = more signal.
The test system of experiment [8] is Lefty1. Description: Lefty1 protein binding to printed compounds – biochemical, small-molecule microarray, 635/667 nm fluorescence, primary screen (AID 1139). To be noted: fluorescence 635/667, higher = more signal.
The test system of experiment [9] is wheat germ agglutinin (Triticum aestivum), Alexa647-labelled. Kind of experiment: Alexa647-WGA lectin binding to printed small molecules – biochemical, small-molecule microarray, 635/667 nm fluorescence, artefact control for SMM control-protein annotation, profiling panel (AID 1140).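 Also: score merges 667 nm feature emission with signal to noise over triplicate slides.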 Conditions: WGA-A647 binding, 635 nm fluorescence, higher = more signal.
For experiment [10], the target named is Luciferin 4-monooxygenase (Photinus pyralis) (UniProt P08659). Kind of experiment: inhibition of purified Photinus pyralis luciferase – biochemical, luminescence, purified enzyme, 2006 set, primary screen (AID 1141).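 Also: cell-free assay with purified firefly luciferase at 100 ng per well in PBS; test concentration not given here.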 Conditions: purified firefly luciferase, SteadyGlo luminescence, 30 min; higher = more signal, called active from +8 up or from −8 down.
Experiment [11] deals with Wnt5a (protein binding on small-molecule microarray). Description: small molecules binding Wnt5a protein – biophysical, small-molecule microarray, 635/667 nm fluorescence, primary screen (AID 1142).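 Also: fluorescence read at 667 nm with signal to noise per printed feature.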 To be noted: 635 nm fluorescence, higher = more signal.
Experiment [12] is described as follows: ATP-based viability of Huh7 replicon cells – cell-based, CellTiter-Glo luminescence, basal, 48 h, cytotoxicity control for HCV replication inhibitor project, primary screen (AID 1143).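 Also: Huh7 hepatoma cells carrying a hepatitis C replication reporter with no stimulus; test concentration not given here.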 Conditions: higher = more signal, called active from +8 up or from −8 down.
The nature of experiment [13]: Pseudomonas biofilm growth suppression – PAO1 strain, BacTiter-Glo luminescence, LB-PBS, primary screen (AID 1144). Conditions: P. aeruginosa PAO1 biofilm, 12 h, higher = more signal.
The nature of experiment [14]: basal CRE-LacZ reporter activity in PC12 – cell-based, unstimulated, primary screen (AID 1145). To be noted: no forskolin, luminescence, 4.5 h, higher = more signal, called active from +8 up or from −8 down.
Experiment [15] in a line: forskolin-driven CRE-LacZ activity in PC12 – cell-based, CRE-LacZ reporter, forskolin-stimulated, primary screen (AID 1146).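 Also: PC12 cells with 6xCRE LacZ reporter stimulated by forskolin 10 µM; beta-galactosidase reporter signal reflecting CREB driven transcription.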 Conditions: luminescence, 4.5 h, higher = more signal, called active from +8 up or from −8 down.
Experiment [16] addresses Streptavidin (Streptomyces avidinii) (UniProt P22629). Description: compounds binding control protein streptavidin – biophysical, small-molecule microarray, 635/667 nm fluorescence, artefact control for SMM compound annotation, primary screen (AID 1147).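 Also: signal reflects streptavidin binding to arrayed compounds as a control protein.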 To be noted: higher = more signal.
Experiment [17] is described as follows: probe aInhba binding on compound microarray – biochemical, small-molecule microarray, 635/667 nm fluorescence, primary screen (AID 1148).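 Also: score merges 667nm spot fluorescence with signal-to-noise for antibody binding to printed compounds.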 To be noted: higher = more signal.
In experiment [18] the target is Torsin-1A (Homo sapiens) (UniProt O14656). Description: TOR1A wild-type binding on microarray – cell lysate, small-molecule microarray, lysate, 635/667 nm, primary screen (AID 1149). Conditions: COS7 hTOR1A-WT lysate, 635 nm fluorescence, higher = more signal.
Experiment [19] shares this target. Description: torsin A mutant lysate binding on microarrays – cell lysate, small-molecule microarray, COS7 lysate, 635/667 nm fluorescence, primary screen (AID 1150).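 Also: score pools 667 nm emission and signal to noise measuring lysate protein binding.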 To be noted: COS7 hTOR1A mutant lysate, 635 nm fluorescence, higher = more signal.
Experiment [20] has as its system Sonic hedgehog protein (Shh). Description: Sonic hedgehog microarray binding compounds – biochemical, small-molecule microarray, 635/667 nm fluorescence, primary screen (AID 1151).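 Also: Shh protein binding to compounds spotted on small-molecule microarray slides; score combines spot fluorescence intensity with signal-to-noise across triplicate slides.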 To be noted: 635 nm fluorescence, higher = more signal.

Active and inactive are the calls of the source. Unless noted, no rule for the calls is given here.

Chain of Luciferin 4-monooxygenase (Photinus pyralis) (P08659 whole entry, looked up): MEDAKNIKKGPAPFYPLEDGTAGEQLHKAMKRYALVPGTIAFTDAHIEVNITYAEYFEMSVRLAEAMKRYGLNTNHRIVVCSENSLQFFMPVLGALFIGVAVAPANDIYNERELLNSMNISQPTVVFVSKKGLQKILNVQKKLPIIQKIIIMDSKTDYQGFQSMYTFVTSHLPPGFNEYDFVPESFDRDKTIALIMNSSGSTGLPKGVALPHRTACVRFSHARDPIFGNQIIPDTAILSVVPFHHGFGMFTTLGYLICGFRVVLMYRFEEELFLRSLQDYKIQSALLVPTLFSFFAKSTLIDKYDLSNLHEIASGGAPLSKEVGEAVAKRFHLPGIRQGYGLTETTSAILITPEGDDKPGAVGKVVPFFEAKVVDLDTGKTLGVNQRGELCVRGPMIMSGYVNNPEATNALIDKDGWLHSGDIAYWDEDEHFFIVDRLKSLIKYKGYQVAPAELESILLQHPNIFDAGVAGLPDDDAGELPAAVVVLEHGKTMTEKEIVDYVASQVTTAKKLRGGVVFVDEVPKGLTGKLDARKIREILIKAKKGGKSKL
Chain of Streptavidin (Streptomyces avidinii) (P22629 whole entry, looked up): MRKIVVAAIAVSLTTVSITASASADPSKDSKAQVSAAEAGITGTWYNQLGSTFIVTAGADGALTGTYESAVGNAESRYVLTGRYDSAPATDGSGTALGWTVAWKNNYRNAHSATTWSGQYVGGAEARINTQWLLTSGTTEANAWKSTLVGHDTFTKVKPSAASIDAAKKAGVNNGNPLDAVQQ
Chain of Focal adhesion kinase 1 (Homo sapiens) (Q05397 whole entry, looked up): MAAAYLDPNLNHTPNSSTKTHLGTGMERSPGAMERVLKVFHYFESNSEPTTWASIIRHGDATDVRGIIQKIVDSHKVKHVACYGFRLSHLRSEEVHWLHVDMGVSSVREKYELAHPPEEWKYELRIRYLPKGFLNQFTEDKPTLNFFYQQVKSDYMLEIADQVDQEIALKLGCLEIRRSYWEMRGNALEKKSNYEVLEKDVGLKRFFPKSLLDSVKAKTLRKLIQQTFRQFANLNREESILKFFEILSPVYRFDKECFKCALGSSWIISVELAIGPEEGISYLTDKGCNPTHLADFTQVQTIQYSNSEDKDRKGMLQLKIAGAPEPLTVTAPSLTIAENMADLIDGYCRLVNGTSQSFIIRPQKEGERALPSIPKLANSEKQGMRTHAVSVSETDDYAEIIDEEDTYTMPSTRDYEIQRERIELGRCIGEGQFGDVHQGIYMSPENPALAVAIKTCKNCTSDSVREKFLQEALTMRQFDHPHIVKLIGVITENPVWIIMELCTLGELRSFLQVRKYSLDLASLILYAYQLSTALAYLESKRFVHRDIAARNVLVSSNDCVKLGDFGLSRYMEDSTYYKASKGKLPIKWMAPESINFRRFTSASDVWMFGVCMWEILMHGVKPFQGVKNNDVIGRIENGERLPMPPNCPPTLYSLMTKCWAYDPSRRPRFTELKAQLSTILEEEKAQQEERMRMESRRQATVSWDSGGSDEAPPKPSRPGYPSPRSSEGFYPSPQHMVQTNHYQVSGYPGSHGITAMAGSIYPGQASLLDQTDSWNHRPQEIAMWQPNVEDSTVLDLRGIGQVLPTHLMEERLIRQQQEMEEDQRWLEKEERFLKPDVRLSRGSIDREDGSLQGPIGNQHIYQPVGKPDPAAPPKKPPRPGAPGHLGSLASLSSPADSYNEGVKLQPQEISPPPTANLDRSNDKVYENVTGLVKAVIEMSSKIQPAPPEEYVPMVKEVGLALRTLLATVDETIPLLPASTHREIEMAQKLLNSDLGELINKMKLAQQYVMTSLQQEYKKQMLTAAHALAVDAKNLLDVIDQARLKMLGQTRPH
Chain of Follistatin (Homo sapiens) (P19883 whole entry, looked up): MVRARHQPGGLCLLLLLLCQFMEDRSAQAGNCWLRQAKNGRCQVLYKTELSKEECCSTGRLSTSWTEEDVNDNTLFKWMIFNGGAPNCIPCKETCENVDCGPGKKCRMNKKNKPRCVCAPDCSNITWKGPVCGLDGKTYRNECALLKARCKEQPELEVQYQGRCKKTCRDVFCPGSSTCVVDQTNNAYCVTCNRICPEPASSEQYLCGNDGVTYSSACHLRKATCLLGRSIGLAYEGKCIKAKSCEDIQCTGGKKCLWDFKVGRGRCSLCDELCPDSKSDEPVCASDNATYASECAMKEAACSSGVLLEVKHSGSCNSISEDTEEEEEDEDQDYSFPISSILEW
Chain of Fibroblast growth factor 2 (Homo sapiens) (P09038 whole entry, looked up): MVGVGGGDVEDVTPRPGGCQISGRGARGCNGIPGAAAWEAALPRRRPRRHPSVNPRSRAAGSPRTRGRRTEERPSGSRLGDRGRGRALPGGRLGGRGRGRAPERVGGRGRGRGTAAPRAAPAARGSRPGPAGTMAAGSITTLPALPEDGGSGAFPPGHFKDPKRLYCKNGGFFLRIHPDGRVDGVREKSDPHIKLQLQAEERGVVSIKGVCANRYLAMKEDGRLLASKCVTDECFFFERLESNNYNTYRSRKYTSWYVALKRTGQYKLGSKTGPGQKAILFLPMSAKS
Chain of Torsin-1A (Homo sapiens) (O14656 whole entry, looked up): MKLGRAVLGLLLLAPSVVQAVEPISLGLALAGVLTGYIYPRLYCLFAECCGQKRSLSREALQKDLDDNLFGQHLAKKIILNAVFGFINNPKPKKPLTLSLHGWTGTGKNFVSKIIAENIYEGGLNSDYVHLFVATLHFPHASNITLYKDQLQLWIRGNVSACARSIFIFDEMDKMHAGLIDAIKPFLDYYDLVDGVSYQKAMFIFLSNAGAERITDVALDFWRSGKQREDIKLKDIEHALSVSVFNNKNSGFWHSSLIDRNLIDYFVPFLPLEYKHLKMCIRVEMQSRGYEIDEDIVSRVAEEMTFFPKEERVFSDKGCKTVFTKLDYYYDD

As to `O=C1O[C@H](c2ccccc2)[C@H](c2ccccc2)N2[C@H]1[C@@H](C(=O)O)[C@]1(C(=O)Nc3ccc(C#CC4=CCCCC4)cc31)[C@H]2c1ccc(O)cc1`, the composite z-score in [1] was 0.687; in experiment [2], 0.394; in experiment [3], 0.0304; in experiment [4] it was 0.987; in experiment [5] it was 1.35; in experiment [6], 0.392. The composite z-score in experiment [8] was 0.841; in experiment [9] it was 0.362; in [11] it was 0.423; in [16], -0.0343; in [17], -0.157; in experiment [18] it was -0.107. Also, the composite z-score is 0.298 in experiment [19] and 1.22 in experiment [20]. Also, the z-score in [7] was -2.35; in experiment [10], -2.89 (inactive); in experiment [12], -0.53 (inactive); in experiment [13], 0.608 (inactive); in experiment [14], 1.72 (inactive); in experiment [15] it was 0.945 (inactive).
For `COc1ccc(-c2nc(-c3ccccc3)c3c(c2C)CO[Si]3(C(C)C)C(C)C)cn1`, the composite z-score in experiment [1] is -0.479; in experiment [2], 0.081; in experiment [3], 0.268; in [4], -0.579; in [5], 0.16; in experiment [6], 0.639. For the same molecule, the composite z-score in experiment [8] was 0.402; in experiment [9], 0.0463; in experiment [11] it was 0.0934; in experiment [16], 0.188; in experiment [17], -0.0494; in experiment [18], 0.14. Moreover, the composite z-score is -0.129 in experiment [19] and 0.848 in [20]. The z-score is -0.0772 in experiment [7]; 0.431 (inactive) in experiment [10]; -0.483 (inactive) in experiment [12]; 0.338 (inactive) in [13]; -0.607 (inactive) in experiment [14]; 0.315 (inactive) in experiment [15].
Take `CCCC[C@@H]1C[C@H]1[C@@H](NC(=O)c1cccs1)c1ccc(C(F)(F)F)cc1`: the composite z-score in experiment [1] is 0.904; in experiment [2], -0.654; in experiment [3], -0.0276; in [4], -0.364; in experiment [5], 0.301; in experiment [6] it was -0.38. In addition, the composite z-score is 0.222 in experiment [8]; -0.945 in experiment [9]; -0.553 in experiment [11]; 0.189 in experiment [16]; -0.147 in experiment [17]; -0.848 in experiment [18]. The composite z-score in experiment [19] was -0.589; in [20], 0.652. For the same molecule, the z-score is 0.503 in experiment [7]; 1.2 (inactive) in experiment [10]; -0.368 (inactive) in experiment [12]; 0.195 (inactive) in [13]; 0.962 (inactive) in experiment [14]; 1.57 (inactive) in [15].
Consider `C=CCOC(=O)[C@H]1[C@@H]2C(=O)O[C@@H](c3ccccc3)[C@@H](c3ccccc3)N2[C@@H](c2ccc(OCCOC(=O)[C@@H]3C[C@@H]4C(=O)N[C@@H](CCCCN(C)C)C(=O)N4[C@@H]3c3ccc(O)cc3)cc2)[C@]12C(=O)Nc1ccccc12`, for which the composite z-score came to 1.57 in [1]; 1.14 in experiment [2]; 0.0515 in experiment [3]; 0.503 in experiment [4]; 1.38 in experiment [5]; 1.48 in [6]. The composite z-score was 1.54 in experiment [8]; 0.382 in experiment [9]; 0.261 in experiment [11]; -0.245 in experiment [16]; -0.0468 in [17]; 0.756 in [18]. In addition, the composite z-score in experiment [19] was determined as 0.73; in experiment [20], 1.96. In addition, the z-score in experiment [7] is -1.49; in [10], -3.27 (inactive); in experiment [12], -0.0273 (inactive); in experiment [13] it was 0.283 (inactive); in [14], 0.411 (inactive); in [15], 0.739 (inactive).
For the molecule `C=CCC(OC(C)=O)[C@@H]1[C@@H](N(Cc2cccc3ccccc23)C(=O)Cc2ccc(F)cc2)c2cc(OCCCO)ccc2N1C(=O)c1ccc2ccccc2n1` (stereo not given in full), the composite z-score in [1] is -0.478; in [2] it was -0.0554; in experiment [3], -0.122; in experiment [4], 0.0688; in [5], 0.187; in [6] it was 0.386. Further, the composite z-score in [8] was -0.553; in [9], 0.748; in [11] it was 0.243; in [16], -0.0219; in experiment [17], 0.0614; in [18], -0.149. Moreover, the composite z-score was -0.101 in experiment [19] and -0.0199 in experiment [20]. Moreover, the z-score in experiment [7] is -0.0984; in [10], 0.0778 (inactive); in [12], 0.0889 (inactive); in experiment [13], 0.0963 (inactive); in [14] it was 0.367 (inactive); in experiment [15] it was 0.101 (inactive).

For the origin of these results see PubChem BioAssay.
